This is a sample that favours compounds with a hit; in the whole collection about 2.6% have one here.
aDG glyco act = activators of alpha-DG glycosylation, primary screen, uHTS, Pro5-aDG cells, AlphaScreen. alpha-DG glycosylation AlphaScreen (IIH6); 0% Pro5, 100% B10-LARGE cell signal. activation, % at 10 µM. 360,000 compounds, 0.22% hits. AID 624168, 2012;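 active means activation of at least 8% versus controls, or a plate z-score of at least 8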;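 further: Pro5 are CHO cells carrying HIG-tagged alpha-DG that lacks glycosylation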
TWEAK Fn14 block = inhibitors of TWEAK-Fn14 signaling, primary screen, luciferase reporter cells, uHTS | TWEAK-stimulated Fn14 reporter cells, luciferase luminescence, 8 h | inhibition, % at 10 µM | 360,000 compounds, 2% hits | AID 1159606, 2016; in the data active means inhibition above about 50%
HSP90 refold inh = HSP90 inhibitors, primary screen, cell lysate, luminescence; Heat shock protein HSP 90 (rabbit reticulocyte lysate; luciferase refolding); Rabbit reticulocyte lysate, luciferase refolding luminescence, 3 h; inhibition, % at 5.6 µM; 290,000 compounds, 0.91% hits;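 active means inhibition above the screen-wide mean plus 3 SD, computed separately per campaign, cut at about 16% in these data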;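 further: 0% = DMSO wells and 100% = 60 µM geldanamycin wells; inhibitors lower the luminescence because luciferase stays unfolded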
TROY NFkB inh = inhibitors of TROY-driven NF-kB signaling, primary screen, Q293 LMP1-TROYcd cells, NF-kB luciferase, uHTS; Q293 LMP1-TROYcd NF-kB luciferase reporter, 4 h; inhibition, % at 10 µM; 360,000 compounds, 0.98% hits; AID 1347056, 2019;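 active means compounds whose plate-normalised and pattern-corrected inhibition of the luciferase reporter signal at the single screening dose is 50% or more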
EBV LMP1 NFkB = EBV LMP1-driven NF-kappaB luciferase reporter inhibitors, primary screen, cell-based, luminescence, single point; LMP1-induced NF-kappaB luciferase reporter cells; inhibition, % at 12.5 µM; 350,000 compounds, 0.69% hits; in the data active means inhibition above about 41%; inconclusive means no clear call, values can overlap the other calls;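 further: 0% = neutral control wells and 100% = reference inhibitor control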
LGR2 inh = inhibitors of bursicon-induced LGR2 CRE-luciferase signal, primary screen, cell-based, HEK293, CRE-luciferase reporter, bursicon stimulation; 380,000 compounds, 0.35% hits; bursicon-stimulated, 4 h; inhibition, % at 9.99 µM;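 active means drop in luminescence signal, shown as inhibition above about 50% in the replicate tests, limit read from the data, passing the limit was not always enough; inconclusive means probably only some replicates passing the limit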;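 further: agonist challenge used bursicon conditioned medium at about half maximal strength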
Active calls of the source: *; ? = inconclusive; · = no result shown.

SMILES | aDG glyco act | TWEAK Fn14 block | HSP90 refold inh | TROY NFkB inh | EBV LMP1 NFkB | LGR2 inh
NC(=O)c1c(-c2ccc(Cl)cc2Cl)csc1NC(=O)Cc1ccccc1 | 6 | 76* | -2 | 20 | 11 | 10
O=C(C[C@H]1C=C[C@H](NC(=O)Cc2ccccn2)[C@@H](CO)O1)NCCCN1CCOCC1 | · | · | · | · | · | 7
Cc1ccccc1C1NC(=O)c2ccccc2O1 (configuration not stated) | 0 | 88* | 1 | -8 | -6 | 14
O=C(Cn1ncc(Cl)c(Cl)c1=O)NC1CCCCC1 | 0 | 84* | · | 32 | -50 | 3
COc1cc(/C=C/C(=O)OCC(=O)NCc2ccco2)ccc1OC(F)F | 0 | -14 | 2 | -4 | 2 | -11
Cc1noc(C)c1NC(=O)N(C)C[C@H]1Oc2ccc(NC(=O)Nc3ccc4c(c3)OCO4)cc2C(=O)N([C@@H](C)CO)C[C@H]1C | · | · | · | · | · | 6
CNS(=O)(=O)c1cc(NC(=O)c2cncn2-c2ccccc2)ccc1C | 0 | 79* | 2 | 11 | -5 | 6
C[C@@H]1CN([C@@H](C)CO)C(=O)c2cc(C#Cc3ccccc3F)cnc2O[C@H]1CN(C)C(=O)Cc1ccccc1 | · | · | · | · | · | -9
CC(C)C#Cc1ccc2c(c1)O[C@H](CN(C)CC1CCOCC1)[C@@H](C)CN([C@@H](C)CO)S2(=O)=O | · | · | · | · | · | -17
CCOC(=O)/C(C#N)=C1\Nc2ccccc2N=C1N(CC(C)C)CC(C)C | 0 | 28 | 6 | 25 | -28 | ·
C[C@@H]1CCCCO[C@H](CN(C)Cc2ccc3c(c2)OCO3)[C@H](C)CN([C@H](C)CO)C(=O)c2cc(NC(=O)Nc3ccc(C(F)(F)F)cc3)ccc2O1 | · | · | · | · | · | 1
CC(C)NC(=O)Nc1ccc2c(c1)C(=O)N([C@H](C)CO)C[C@H](C)[C@H](CN(C)C(=O)c1ccccc1)OCCCC[C@@H](C)O2 | · | · | · | · | · | -11
N#CCSc1nc2ccccc2c2nc3ccccc3n12 | 0 | 57* | 0 | -57 | 33 | 11
Cc1nc(Oc2ccc(S(=O)(=O)N3CCOCC3)cc2Cl)c2c3c(sc2n1)CCCC3 | 0 | 60* | -6 | 29 | 9 | 10
Nc1cc2sc(-c3ccc(C(=O)O)cc3)nc2cc1Cl | 0 | 29 | 18* | -15 | 18 | ?
O=C1/C(=N\S(=O)(=O)c2cccs2)C([n+]2ccccc2)=C([O-])c2ccccc21 | 0 | 27 | 9 | 83* | 27 | ?
O=C(N/N=C/c1cccnc1)c1cc(-c2cccs2)nc2ccccc12 | 0 | -11 | 0 | -1 | 58* | 11
COc1ccc(-c2nc(NC(=O)c3cc(C(C)(C)C)nn3C)sc2C)cc1 | -1 | 68* | 3 | 30 | 24 | ·
COCC#Cc1ccc([C@H]2[C@@H](CO)N3C(=O)CN(C(=O)Nc4ccc(F)cc4)C[C@H]23)cc1 | · | · | · | · | · | -9
CC(C)C#Cc1ccc([C@H]2[C@@H](CO)N3CCCCN(CC4CC4)C[C@@H]23)cc1 | · | · | · | · | · | -8
Cc1ccc(C2Nc3ccc4ccccc4c3C3=C2C(=O)CC(C)(C)C3)o1 (configuration not stated) | 1 | 15 | 5 | -68 | -6 | -33
Cc1cc(N2CCOCC2)c2c(N)c(Br)cc(C)c2n1 | 0 | 13 | 3 | 19 | 63* | ·
O=C(N/N=C/c1c(O)ccc2ccccc12)c1ccc(Br)o1 | 1 | 20 | -6 | 12 | 61* | 17
COc1ccc(/C=C/c2cc(-c3ccc(C)cc3)o[n+]2C)cc1 | 1 | 58* | 3 | 26 | 11 | 46
CCCc1nnc(SCC(=O)Nc2ccc(OCC)cc2)n1N | 0 | 100* | 3 | -1 | 0 | ·
C[C@H]1CN([C@@H](C)CO)C(=O)c2cccc(NC(=O)C3CC3)c2O[C@@H]1CN(C)Cc1ccc(Oc2ccccc2)cc1 | · | · | · | · | · | 8

From PubChem
